Results reported in PubChem BioAssay.
Several values for one entry are separate records, joined by “and”; a condition that tells them apart may be missing. Identical values can stand only once.

These molecules were tested against Torsin-1A-interacting protein 1 (Homo sapiens) (UniProt Q5JTV8) (assay: compound microarray binding of lysate hLAP1 – cell lysate, small-molecule microarray, COS7 lysate, 635/667 nm fluorescence, primary screen (AID 1116)). Conditions: 635 nm fluorescence, higher = more signal.
Chain of Torsin-1A-interacting protein 1 (Homo sapiens) (Q5JTV8 whole entry, looked up): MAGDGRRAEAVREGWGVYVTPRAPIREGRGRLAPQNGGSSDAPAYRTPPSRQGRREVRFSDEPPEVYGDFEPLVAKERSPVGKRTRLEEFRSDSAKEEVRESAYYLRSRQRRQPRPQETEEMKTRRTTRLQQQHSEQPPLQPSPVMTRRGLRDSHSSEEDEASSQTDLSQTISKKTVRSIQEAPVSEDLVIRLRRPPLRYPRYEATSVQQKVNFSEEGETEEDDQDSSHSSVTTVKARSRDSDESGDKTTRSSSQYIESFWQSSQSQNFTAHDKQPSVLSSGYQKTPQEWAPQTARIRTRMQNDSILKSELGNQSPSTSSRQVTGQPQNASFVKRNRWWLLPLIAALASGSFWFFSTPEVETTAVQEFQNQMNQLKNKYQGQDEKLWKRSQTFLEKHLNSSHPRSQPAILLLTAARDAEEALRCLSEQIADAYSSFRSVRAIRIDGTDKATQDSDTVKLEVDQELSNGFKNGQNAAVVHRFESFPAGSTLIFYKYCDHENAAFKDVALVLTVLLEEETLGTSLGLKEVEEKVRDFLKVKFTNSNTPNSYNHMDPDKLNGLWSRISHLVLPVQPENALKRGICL

Question: `CC(CO)N1C(=O)[C@@H]2C3C(=O)OCCC=C[C@H]3OC23C=CCN(CCN2CCOCC2)C(=O)[C@@H]13` (some centres undefined) was tested. Which composite z-score did it give?
Answer: -0.71 and 1.48

Question: How did the composite z-score turn out when `COC(=O)C1=C(C)N(Cc2ccccc2)C2=C(C(C)=O)[C@H](c3ccccc3)[C@@](O)(C(=O)OC)C(=O)N2[C@@H]1c1ccccc1` was run?
Answer: -0.0984 and -0.136

Question: How did the composite z-score turn out when `CC(C)=NOC[C@@H](O)COCc1ccco1` was run?
Answer: -0.2

Question: With `C[C@@H]1CC[C@H]2C(=O)NC[C@@H](O)CN2[C@H]1c1ccc(Br)cc1` as the molecule, how does the composite z-score read?
Answer: 0.36 and 0.348

Question: Which composite z-score does the source give for `CCOC(=O)[C@@H]1CC2O[C@]23C[C@@H]1C(=O)N1CCC[C@@H]1[C@H]3O[Si](C)(C)C(C)(C)C` (some centres undefined) here?
Answer: -0.826 and -0.136

Question: For `C[N+](C)(C)CCCCNC(=O)[C@H]1C[C@H]2C(=O)N[C@@H](CCCC[N+](C)(C)C)C(=O)N2[C@H]1c1ccc(O)cc1`, which composite z-score is on record?
Answer: 0.699 and 0.0645

Question: Which composite z-score does the source give for `CC(C)[Si]1(C(C)C)OCc2cc(CCCc3cc4c(c(CCc5ccccc5)n3)[Si](C(C)C)(C(C)C)OC4)nc(CCc3ccccc3)c21` here?
Answer: -0.421 and 0.248

Question: How did the composite z-score turn out when `COC(=O)C1=C(C)N(Cc2ccccc2)C2=C3C(=O)N(c4ccccc4)C(=O)[C@@H]3[C@@](O)(C(=O)OC)C(=O)N2[C@@H]1c1ccccc1` was run?
Answer: 0.792 and 1.32

Question: For `CO[C@H]1COC(=O)CC=C[C@H](C)[C@H](OC)COC(=O)[C@@H](C)COC(=O)CC=C[C@@H]1C`, which composite z-score is on record?
Answer: 0.123 and -0.771

Question: Which composite z-score does the source give for `C=CCN(C(=O)C1N(c2ccc(CCO)cc2)C(=O)C2C(C(=O)O)C3C=CC21O3)c1ccc(OC)cc1` (centres undefined) here?
Answer: -0.447 and 0.206

Question: `COC(=O)[C@@]1(Cc2ccc(F)cc2)[C@H]2c3cc(C(=O)N4CCCC4)n(Cc4c(CO)[nH]cc(C)c4=O)c3C[C@H]2CN1C(=O)c1ccccc1` was tested. Which composite z-score did it give?
Answer: 0.959 and 1.72

Question: How did the composite z-score turn out when `CC(CO)N1C(=O)[C@@H]2C3C(=O)OCCC=C[C@H]3OC23C=CCN(c2ccc(Cl)cc2)C(=O)[C@@H]13` (some centres undefined) was run?
Answer: -0.236 and 1.7

Question: For `C=CCN(CCCC)C(=O)C(c1cccs1)N(C(=O)/C=C\C(=O)O)c1c(Cl)cccc1CO` (centres undefined), which composite z-score is on record?
Answer: -1.53 and -1.41

Question: `CCOC(=O)C[C@H]1[C@H](OC(=O)c2ccccc2-c2ccccc2)[C@@H](NC(=O)c2ccccc2)c2cc(OCCCO)ccc2N1C(=O)c1ccc2ccccc2n1` was tested. Which composite z-score did it give?
Answer: 0.491 and 0.364

Question: For `C=CCN(C(=O)C1N(c2c(Cl)cccc2CO)C(=O)C2C(C(=O)O)C3C=CC21O3)C(C)(C)C` (centres undefined), which composite z-score is on record?
Answer: -0.879 and -1.71

Question: `C#CCCCON=C1C[C@@H](O)[C@@H](O)[C@@H]2[C@@H]3C(=O)N(C4CCCCC4)C(=O)[C@@H]3CC[C@H]12` was tested. Which composite z-score did it give?
Answer: 0.104

Question: Which composite z-score does the source give for `C=CCN(CCCC)C(=O)C1N(c2ccc(CCO)cc2)C(=O)C2C(C(=O)O)C3C=CC21O3` (centres undefined) here?
Answer: -0.994 and -1

Question: With `C=CCN(C(=O)C1N(c2c(Cl)cccc2CO)C(=O)C2C(C(=O)O)C3C=CC21O3)c1ccc(OC)cc1` (centres undefined) as the molecule, how does the composite z-score read?
Answer: -0.809 and -0.822

Question: For `CON(C)C(=O)c1nnc2c3ccccc3n(S(=O)(=O)c3ccc(C)cc3)c2n1`, which composite z-score is on record?
Answer: 0.637 and 0.223

Question: Which composite z-score does the source give for `CCCC[C@@H]1CN2[C@H](c3ccc(Br)cc3)[C@@H](C)CC[C@H]2C(=O)O1` here?
Answer: 0.0737 and 0.259

Question: Which composite z-score does the source give for `C=CCN(CCCCC)C(=O)C1N(c2ccc(CCO)cc2)C(=O)C2C(C(=O)O)C3C=CC21O3` (centres undefined) here?
Answer: 0.143 and 0.422

Question: For `C=CCN(Cc1ccccc1)C(=O)C1N(C(C)(C)CO)C(=O)C2C(C(=O)O)C3C=CC21O3` (centres undefined), which composite z-score is on record?
Answer: 0.148 and -1.17

Question: Which composite z-score does the source give for `O=C1C[C@]2(c3ccc([N+](=O)[O-])cc3)C(=O)N(Cc3ccccc3)c3cc(CO)ccc3[C@H]2N1C1CCCCC1` here?
Answer: 0.395 and -0.136

Question: Which composite z-score does the source give for `C=CCN(Cc1ccccc1)C(=O)C(c1cccs1)N(C(=O)/C=C\C(=O)O)c1c(Cl)cccc1CO` (centres undefined) here?
Answer: -1.51 and -0.936

Question: How did the composite z-score turn out when `CCOC(=O)c1ccc(NC(=O)O[C@H]2[C@H](OC(=O)Nc3ccccc3)[C@@H](OC(=O)Nc3ccccc3)[C@@H](OC)O[C@@H]2CO)cc1` was run?
Answer: 1.2 and 1.5

Question: How did the composite z-score turn out when `C=C(C)C(=O)OC[C@@H]1CN2[C@@H](CC[C@@H](C)[C@@H]2c2ccc(Br)cc2)C(=O)O1` was run?
Answer: 0.183

Question: With `CC(CO)N1C(=O)[C@@H]2C3C(=O)OCCC=C[C@H]3OC23C=CCN(Cn2nnc4ccccc42)C(=O)[C@@H]13` (some centres undefined) as the molecule, how does the composite z-score read?
Answer: -0.393 and 0.0141

Question: How did the composite z-score turn out when `O=C(NN=C1C[C@@H](O)[C@@H](O)[C@@H]2[C@@H]3C(=O)N(Cc4ccc5c(c4)OCO5)C(=O)[C@@H]3CC[C@H]12)OCc1ccccc1` was run?
Answer: -0.842

Question: Which composite z-score does the source give for `COC(=O)[C@@]1(Cc2ccc(OC)cc2)[C@H]2c3cc(C(=O)N(C)C)n(Cc4ccc(O)c(OC)c4)c3C[C@H]2CN1C(=O)c1ccccc1` here?
Answer: 2.63 and 1.12

Question: How did the composite z-score turn out when `O=C1NC(=O)C2C1C=CC(C(O)c1ccc([N+](=O)[O-])cc1)N2Nc1ccc(Cl)cc1Cl` (centres undefined) was run?
Answer: 1.9 and 1.62

Question: For `CC(C)=CCCC(C)=CCON=C1C[C@@H](O)[C@@H](O)[C@@H]2[C@@H]3C(=O)N([C@@H](C)c4ccccc4)C(=O)[C@@H]3CC[C@H]12`, which composite z-score is on record?
Answer: 0.166

Question: With `COC(=O)C1=C(C)N(Cc2ccccc2)C2=C3C(=O)CCC[C@@H]3[C@@](O)(C(=O)OC)C(=O)N2[C@@H]1c1ccccc1` as the molecule, how does the composite z-score read?
Answer: 0.617 and 0.179

Question: Which composite z-score does the source give for `CCCC[C@@H]1CN2[C@@H](CC[C@@H](C)[C@@H]2c2ccc(Br)cc2)C(=O)O1` here?
Answer: 0.0865 and -0.0158

Question: `CCN1C(=O)[C@H]2[C@H]3[C@H](O)[C@H](O)CC(=NOC)[C@@H]3CC[C@H]2C1=O` was tested. Which composite z-score did it give?
Answer: 0.262

Question: With `CC(C)OC(=O)C=C1C[C@@H](c2cccc(C(F)(F)F)c2)O[C@@H](c2cccc(C(F)(F)F)c2)O1` as the molecule, how does the composite z-score read?
Answer: 1.03 and 0.0622

Question: `CC(C)=NO[C@@H](C)c1cc(-c2c(C)cc(C)cc2C)no1` was tested. Which composite z-score did it give?
Answer: 0.1

Question: Which composite z-score does the source give for `C=CCN(C(=O)C1N(CCOCCO)C(=O)C2C(C(=O)O)C3C=CC21O3)c1ccc(OC)cc1` (centres undefined) here?
Answer: 1.38 and -0.149

Question: For `C=CCN(C(=O)C(c1cccs1)N(CCOCCO)C(=O)/C=C\C(=O)O)c1ccc(OC)cc1` (centres undefined), which composite z-score is on record?
Answer: -0.618 and -0.178

Question: `C=CCN(Cc1ccccc1)C(=O)C(c1cccs1)N(C(=O)/C=C\C(=O)O)c1ccc(CCO)cc1` (centres undefined) was tested. Which composite z-score did it give?
Answer: -0.648 and -0.326
